MEP2-GFP yeast = yeast TOR pathway MEP2-GFP modulation; GFP response vs DMSO, % at 10 µM; hit rate 0.51% among 330,000; S. cerevisiae MEP2-GFP strain, flow cytometry GFP, 3 h; 100% = DMSO control level;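 active means GFP response versus DMSO above a set limit, roughly screen mean plus 3 SD, cut at about 180% in these data; inconclusive means fewer than 70 cells counted for a yeast strain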;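 further: median GFP fluorescence of the barcode-gated MEP2-GFP cells per well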
LAP4 TOR yeast = yeast TOR pathway LAP4-GFP modulation; S. cerevisiae LAP4-GFP multiplex, flow cytometry GFP, 3 h; median GFP as percent of DMSO wells; GFP response vs DMSO, % at 10 µM; AID 2023; hit rate 0.34% among 320,000;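 active means GFP response vs DMSO above a set limit, about the screen mean plus 3 SD, cut at about 150% in these data; inconclusive means under 70 cell events counted for the yeast strain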
AGP1-GFP MLPCN = modulators of TOR pathway AGP1-GFP in S. cerevisiae. S. cerevisiae AGP1-GFP multiplex flow cytometry, 3 h; GFP as percent of DMSO wells. GFP response vs DMSO, % at 10 µM. hit rate 0.02% among 320,000. AID 2066;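 active means GFP response relative to DMSO above a set limit, near screen average plus 3 SD, cut at about 150% in these data; inconclusive means fewer than 70 cells counted for the yeast strain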;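 further: median GFP channel fluorescence of the gated AGP1 strain per well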
CIT2-GFP yeast = yeast TOR pathway CIT2-GFP modulation. GFP response vs DMSO, % at 10 µM. AID 2029. S. cerevisiae CIT2-GFP strain, flow cytometry, 3 h; 100 means same as DMSO wells. hit rate 0.065% among 320,000;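 active means GFP response relative to DMSO above a set limit, near the screen mean plus 3 SD, cut at about 150% in these data; inconclusive means Fewer than 70 cells measured for a yeast strain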;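 further: ratio of well median GFP fluorescence to mean of DMSO wells on the plate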
RPL19A TOR yeast = modulators of TOR pathway RPL19A-GFP in S. cerevisiae; AID 2025; hit rate 0.3% among 330,000; percent response vs DMSO, % at 10 µM; S. cerevisiae RPL19A-GFP strain, flow cytometry, 3 h; active compounds read low;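 active means percent response vs DMSO below 50%; inconclusive means fewer than 70 events counted for the yeast strain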;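 further: median channel GFP fluorescence of the barcoded RPL19A-GFP strain; ratio of sample median GFP to plate DMSO average so 100% = DMSO; lower means less RPL19A-GFP as with rapamycin TOR inhibition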
The depositor's hits bear a star; [ ] = remark or other dose. Sampled rows, rich in hits. Any-hit rate of the full collection: about 0.89%.

CC1C/C(=C/c2ccncc2)C(=O)/C(=C/c2ccncc2)C1 (configuration not stated) was read as MEP2-GFP yeast 389.1*[may fluoresce violet], LAP4 TOR yeast 124.6, AGP1-GFP MLPCN 10.4, CIT2-GFP yeast inconclusive and RPL19A TOR yeast 37.9*[may fluoresce violet].
Screening CC(C)c1ccc(O)c(NC(=S)NC(=O)CCc2ccccc2)c1 returned MEP2-GFP yeast 104.3, LAP4 TOR yeast 104.2, AGP1-GFP MLPCN 105.7, CIT2-GFP yeast 124.4 and RPL19A TOR yeast 102.3.
`Cc1c(Br)c([N+](=O)[O-])nn1CC(=O)Nc1ccc(Cc2ccncc2)cc1` gave MEP2-GFP yeast 93.2, LAP4 TOR yeast 90.0, AGP1-GFP MLPCN 85.4, CIT2-GFP yeast 91.7 and RPL19A TOR yeast 90.2.
`CCc1oc2ccccc2c1C(=O)CCN1CCCCC1` gave MEP2-GFP yeast 79.3, LAP4 TOR yeast 153.9*, AGP1-GFP MLPCN 92.0, CIT2-GFP yeast 81.3 and RPL19A TOR yeast 96.8.
`O=C(CCN1CCCCC1)c1ccccc1` gave MEP2-GFP yeast 99.6, LAP4 TOR yeast 100.5, AGP1-GFP MLPCN 105.9, CIT2-GFP yeast 107.8 and RPL19A TOR yeast 100.2.
`O=C(Cc1ccc(Cl)cc1)Nc1ccc(Br)cn1` gave MEP2-GFP yeast 187.2*, LAP4 TOR yeast 111.4, AGP1-GFP MLPCN 26.1, CIT2-GFP yeast 83.0 and RPL19A TOR yeast 70.8.
O=Cc1ccc(OC(=O)/C=C/c2ccccc2)cc1 was read as MEP2-GFP yeast 115.0, LAP4 TOR yeast 107.9, AGP1-GFP MLPCN 99.3, CIT2-GFP yeast 111.3 and RPL19A TOR yeast 86.8.
For Cc1ccc(CC2CC(=O)N(Cc3ccco3)C2=O)cc1 (configuration not stated) the results were MEP2-GFP yeast 92.4, LAP4 TOR yeast 191.3*, AGP1-GFP MLPCN 92.8, CIT2-GFP yeast 64.9 and RPL19A TOR yeast 95.7.
COc1cc(/C=C/C(=O)c2ccc([N+](=O)[O-])o2)ccc1O was read as MEP2-GFP yeast 161.2, LAP4 TOR yeast 231.8*[may fluoresce violet], AGP1-GFP MLPCN 32.4, CIT2-GFP yeast inconclusive and RPL19A TOR yeast 70.2.
For COc1ccccc1NC(=O)CCSc1nc(C)cs1 the results were MEP2-GFP yeast 111.5, LAP4 TOR yeast 90.9, AGP1-GFP MLPCN 97.5, CIT2-GFP yeast 105.4 and RPL19A TOR yeast 105.0.
For COc1cc2cc(C(N)=O)c(N)nc2cc1OC the results were MEP2-GFP yeast 215.6*[may fluoresce violet], LAP4 TOR yeast 97.4, AGP1-GFP MLPCN inconclusive, CIT2-GFP yeast inconclusive and RPL19A TOR yeast 44.0*[may fluoresce violet].
Screening COc1ccc(NC(=S)Nc2cccc(S(=O)(=O)N3CCCCC3)c2)cc1 returned MEP2-GFP yeast 259.0*[may fluoresce violet], LAP4 TOR yeast 54.1, AGP1-GFP MLPCN inconclusive, CIT2-GFP yeast inconclusive and RPL19A TOR yeast 22.6*[may fluoresce violet].
`COc1ccc(C2C3=C(CCCC3=O)N(CC(=O)O)C3=C2C(=O)CCC3)cc1Cl` gave MEP2-GFP yeast 501.9*, LAP4 TOR yeast 126.2, AGP1-GFP MLPCN 148.4, CIT2-GFP yeast 130.1 and RPL19A TOR yeast 45.9*.
Screening Cn1c(CBr)c(C(=O)c2ccc([N+](=O)[O-])cc2)c(=O)n(C)c1=O returned MEP2-GFP yeast 444.2*[may fluoresce violet], LAP4 TOR yeast 113.2, AGP1-GFP MLPCN inconclusive, CIT2-GFP yeast inconclusive and RPL19A TOR yeast 54.7.
`COCCNC(=O)C(c1ccc(C)cc1)N(Cc1ccco1)C(=O)CCC(=O)Nc1ccccn1` (configuration not stated) gave MEP2-GFP yeast 209.7*[may fluoresce violet], LAP4 TOR yeast 85.8, AGP1-GFP MLPCN 74.5, CIT2-GFP yeast inconclusive and RPL19A TOR yeast 65.7.
`Cc1nc(C(C)N(C)Cc2nc(-c3ccc4c(c3)OCO4)no2)c(C)s1` (configuration not stated) gave MEP2-GFP yeast 107.6, LAP4 TOR yeast 124.0, AGP1-GFP MLPCN 97.8, CIT2-GFP yeast 78.3 and RPL19A TOR yeast 88.0.
For CC1CCN(CCCNC(=O)C2CCN(S(=O)(=O)N3CCC4(CC3)OCCO4)CC2)CC1 the results were MEP2-GFP yeast 131.4, LAP4 TOR yeast 84.0, AGP1-GFP MLPCN 17.9, CIT2-GFP yeast inconclusive and RPL19A TOR yeast 44.9*[may fluoresce violet].
`CCCn1c(=O)[nH]c(=O)c2c1nc(-c1ccc(OC(F)(F)C(F)C(F)(F)F)cc1)n2CCOC` (configuration not stated) gave MEP2-GFP yeast 178.7*[may fluoresce violet], LAP4 TOR yeast 101.3, AGP1-GFP MLPCN 60.1, CIT2-GFP yeast inconclusive and RPL19A TOR yeast 71.6.
